We go through 26 compounds from ChEMBL document CHEMBL4513141, “CO-ADD screening of NIH (USA) - Clinical Collection” (2021).

A word on the Inhibition: it is the relative decrease from the control value, in per cent.

One assay relates to Klebsiella pneumoniae. As to conditions: Concentration 20 uM; ASSAY_TEST Inhibition of Bacterial Growth; detection method Absorption (OD600); MEDIA CAMHB; plate type 384well; NBS; CORNING #3640; time 18 hr.
The next assay has as its system Candida albicans. The settings on record: 20 µM.
A further assay has as its system Cryptococcus neoformans. The settings on record: Concentration 20 uM; ASSAY_TEST Inhibition of Fungal Growth; detection method Resazurin; Absorption (OD600-OD570); plate type 384well; NBS; CORNING #3640.

Potency and affinity values are given separately.

As to `CC=CC(=O)N(CC)c1ccccc1C`, the Inhibition is 0.87% in the assay with Klebsiella pneumoniae, 0.3% in the assay on Candida albicans and -7.28% with Cryptococcus neoformans.
`CCCCC(=O)OC1(C(=O)CO)CCC2C3CCC4=CC(=O)CCC4(C)C3C(O)CC21C` (stereo not drawn): the Inhibition is 9.82% in the assay with Klebsiella pneumoniae, 3.16% with Candida albicans and -1.86% in the assay on Cryptococcus neoformans.
Consider `Cc1ccc(S(=O)(=O)NC(=O)NN2CCCCCC2)cc1` [TOLAZAMIDE], for which the Inhibition in the assay with Klebsiella pneumoniae is -1.58%; with Candida albicans, -0.09%; in the assay with Cryptococcus neoformans, -7.48%.
For `NS(=O)(=O)Cc1noc2ccccc12` [ZONISAMIDE], the Inhibition in the assay on Klebsiella pneumoniae was 12.91%; with Candida albicans, 3.7%; in the assay on Cryptococcus neoformans, -5.53%.
Take `CCCCCCCCCCC[C@@H](C[C@@H]1OC(=O)[C@H]1CCCCCC)OC(=O)[C@H](CC(C)C)NC=O` [ORLISTAT]: the Inhibition with Klebsiella pneumoniae was 7.06%; in the assay on Candida albicans, 1.01%; in the assay with Cryptococcus neoformans, -4.7%.
The matching figures for `Nc1nc(Cl)nc2c1ncn2[C@@H]1O[C@H](CO)[C@@H](O)[C@H]1O`: 2.26%, 4.78% and 0.98%.
For `CCC1(c2ccccc2)C(=O)NCNC1=O` [PRIMIDONE], the Inhibition in the assay with Klebsiella pneumoniae was determined as 7.75%; in the assay with Candida albicans, 2.22%; in the assay with Cryptococcus neoformans, 0.81%.
On the same counts, the results for `NC(=O)N1c2ccccc2C=Cc2ccccc21` [CARBAMAZEPINE] are 5.59%, 4.45% and -2.39%.
As to `CC(C)NCC(O)COc1ccc(COCCOC(C)C)cc1.CC(C)NCC(O)COc1ccc(COCCOC(C)C)cc1.O=C(O)/C=C/C(=O)O` (stereo not drawn) [BISOPROLOL FUMARATE], the Inhibition with Klebsiella pneumoniae was 12.19%; with Candida albicans, 0.23%; in the assay on Cryptococcus neoformans, -4.67%.
`CC(C)(C)C(O)/C=C/c1ccc2c(c1)OCO2` (stereo not drawn) [STIRIPENTOL]: the Inhibition stood at 6.61% in the assay with Klebsiella pneumoniae, 4.55% in the assay with Candida albicans and 2.5% in the assay on Cryptococcus neoformans.
On the same counts, the results for `CCN1CCC[C@H]1CNC(=O)c1c(O)c(Cl)cc(Cl)c1OC` [RACLOPRIDE] are 6.89%, 2.44% and 1.03%.
On the same counts, the results for `Cl.OC(CCN1CCCC1)(c1ccccc1)C1CCCCC1` (stereo not drawn) [PROCYCLIDINE HYDROCHLORIDE] are 8.43%, 4.68% and -10.03%.
The matching figures for `COc1ccc(CC2c3cc(OC)c(OC)cc3CC[N+]2(C)CCC(=O)OCCCCCOC(=O)CC[N+]2(C)CCc3cc(OC)c(OC)cc3C2Cc2ccc(OC)c(OC)c2)cc1OC.O=S(=O)(O)c1ccccc1` (stereo not drawn): 4.87%, 3.58% and -0.33%.
Turning to `O=C1N[C@H](C(=O)O)CS1` [PROCYSTEINE], the Inhibition is 8.75% in the assay on Klebsiella pneumoniae, 3.85% with Candida albicans and -5.5% in the assay with Cryptococcus neoformans.
For the compound `CCS(=O)(=O)CCn1c([N+](=O)[O-])cnc1C` [TINIDAZOLE], the Inhibition with Klebsiella pneumoniae is 6.48%; in the assay on Candida albicans, 4.29%; with Cryptococcus neoformans it was -11.27%.
As to `CC[C@H](C)C(=O)O[C@H]1C[C@@H](C)C=C2C=C[C@H](C)[C@H](CC[C@@H]3C[C@@H](O)CC(=O)O3)[C@H]21` [LOVASTATIN], the results for the Inhibition in the assay on Klebsiella pneumoniae, in the assay on Candida albicans and with Cryptococcus neoformans were 12.43%, 17.1% and -5.68%, respectively.
On the same counts, the results for `CCCC(=O)Nc1ccc(OCC(O)CNC(C)C)c(C(C)=O)c1.Cl` (stereo not drawn) [ACEBUTOLOL HYDROCHLORIDE] are 19.26%, 1.82% and -1.83%.
The matching figures for `CC(C(O)c1ccc(O)cc1)N1CCC(Cc2ccccc2)CC1.O.O=C(O)C(O)C(O)C(=O)O` (stereo not drawn): 15.53%, 2.38% and -4.72%.
For `COC(=O)C1=C(C)NC(C)=C(C(=O)OCCN(C)Cc2ccccc2)C1c1cccc([N+](=O)[O-])c1.Cl` (stereo not drawn) [NICARDIPINE HYDROCHLORIDE], the Inhibition in the assay with Klebsiella pneumoniae is -5.88%; in the assay on Candida albicans it was 0.94%; with Cryptococcus neoformans, -9.15%.
On the same counts, the results for `CC(C)c1ccc2c(c1)c(SC(C)(C)C)c(CC(C)(C)C(=O)O)n2Cc1ccc(Cl)cc1` are 11.6%, 1.56% and -9.17%.
`O=C1CCC(N2C(=O)c3ccccc3C2=O)C(=O)N1` (stereo not drawn) [THALIDOMIDE]: the Inhibition with Klebsiella pneumoniae is 3.28%; in the assay on Candida albicans it was 3.62%; in the assay on Cryptococcus neoformans, -0.8%.
As for `C#C[C@]1(O)CC[C@H]2[C@@H]3CCc4cc(O)ccc4[C@H]3CC[C@@]21C` [ETHINYL ESTRADIOL], the Inhibition in the assay on Klebsiella pneumoniae is 16.78%; with Candida albicans, 2.87%; with Cryptococcus neoformans it was -5.67%.
For `CS(=O)(=O)O.Cc1c(O)cccc1C(=O)N[C@@H](CSc1ccccc1)[C@H](O)CN1C[C@H]2CCCC[C@H]2C[C@H]1C(=O)NC(C)(C)C` [NELFINAVIR MESYLATE], the Inhibition in the assay on Klebsiella pneumoniae was 0.71%; in the assay on Candida albicans it was 0.96%; in the assay with Cryptococcus neoformans it was -18.17%.
On the same counts, the results for `CCCCN1CCCC1CNC(=O)c1cc(C#N)c2ccccc2c1OC` (stereo not drawn) [NAFADOTRIDE] are 16.43%, 4.38% and -22.16%.
As to `Cc1[nH]c(=O)c(C#N)cc1-c1ccncc1` [MILRINONE], the results for the Inhibition in the assay with Klebsiella pneumoniae, in the assay with Candida albicans and in the assay with Cryptococcus neoformans were 13.45%, 3.54% and -6.55%, respectively.
The matching figures for `CC(CCc1ccccc1)NCC(O)c1ccc(O)c(C(N)=O)c1.Cl` (stereo not drawn) [LABETALOL HYDROCHLORIDE]: 19.39%, 4.68% and -9.04%.
